# Source: PubChem BioAssay (National Center for Advancing Translational Sciences (NCATS))
# TRPML1 blocker = human mucolipin-1 channel inhibition; 390,000 compounds, 0.02% hits; TRPML1-inducible cells, Ca2+ dye fluorescence, FDSS; stronger effect = lower value; inhibition of EC80 agonist-evoked calcium signal; Q9GZU1; activity change, negative = inhibition, % (no concentration beside the values); AID 624415; in the data active = activity change below about -50%; inconclusive = between about -30% and that limit;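 note: stimulus is agonist 54-4 at its EC80 concentration; % is set by controls: 0 for no effect and ±100 for the full control effect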
# Target sequence (Q9GZU1 whole entry, looked up): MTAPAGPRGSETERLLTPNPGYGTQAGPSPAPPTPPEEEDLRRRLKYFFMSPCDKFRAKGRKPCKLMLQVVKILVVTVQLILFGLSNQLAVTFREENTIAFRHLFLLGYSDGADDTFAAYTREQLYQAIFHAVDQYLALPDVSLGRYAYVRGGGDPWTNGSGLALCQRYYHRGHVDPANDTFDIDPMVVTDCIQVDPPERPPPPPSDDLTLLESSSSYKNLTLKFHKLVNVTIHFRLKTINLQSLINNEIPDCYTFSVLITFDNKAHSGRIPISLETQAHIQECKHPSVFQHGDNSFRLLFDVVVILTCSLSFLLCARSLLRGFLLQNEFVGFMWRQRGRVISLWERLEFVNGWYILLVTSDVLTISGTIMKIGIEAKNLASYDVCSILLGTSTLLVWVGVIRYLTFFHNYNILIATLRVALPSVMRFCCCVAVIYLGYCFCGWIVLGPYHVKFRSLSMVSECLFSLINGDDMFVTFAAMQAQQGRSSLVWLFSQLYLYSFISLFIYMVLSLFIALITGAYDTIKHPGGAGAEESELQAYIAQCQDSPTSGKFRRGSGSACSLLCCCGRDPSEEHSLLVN
#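 Tet-induced TRPML1-DL cells loaded with Ca8 no-wash calcium dye were read kinetically on FDSS. Compound addition was followed by EC80 agonist 54-4 (4 uM final); inhibition was read over 110 s.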
# Vif-APOBEC3G blk = blocks the Vif interaction with human APOBEC3G; Q9HC16; HeLa A3G-eYFP + Vif (tagged APOBEC3G with the HIV-1 protein that degrades it), YFP fluorescence, overnight; Potency, µM (series often up to 46.1 µM), without a hit: at the top dose activity, negative = active, most hits filed as inhibitors; 410,000 compounds, 0.076% hits; note: potency is the fitted concentration of half-maximal effect; % is set by controls: 0 for no effect and ±100 for the full control effect; nearly all actives have a fitted effect of over 60% in size
#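 HeLa cells stably expressing Vif and C-terminally eYFP-tagged A3G, seeded overnight at 37 deg C, then exposed to compound by pintool overnight at 37 deg C. Rise in yellow fluorescence (Ex 488/Em 500-530, Acumen) marks blocked Vif-driven A3G degradation.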
# A-T KAP1 phos = candidate therapy for ataxia-telangiectasia | F2112 A-T fibroblasts, KAP-1 phosphorylation AlphaLISA; neocarzinostatin DNA damage 30 min before lysis | Potency, µM (doses to about 57.5 µM), for inactives: at the highest dose activation, hits mostly activators | 320,000 compounds, 0.19% hits | AID 485349; note: potency is the fitted concentration of half-maximal effect; % of control where 0% means no effect; nearly all actives have a fitted effect of over 45% in size
#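 hTERT-immortalized A-T patient fibroblasts (F2112), 500 cells/well in OPTI-MEM, 1% FBS, got compounds for 60 min, then NCS for 30 min at 37C. Lysates were then assayed for phospho-KAP-1 by AlphaLISA (anti-pKAP1 donor, anti-KAP1 acceptor beads), 6 hr at 25C.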
# TRPML1 agonist = agonists of human TRPML1 channel; Q9GZU1; TRPML1-expressing cells, Ca2+ dye fluorescence, FDSS; activation, % (test concentration not listed); 410,000 compounds, 0.12% hits; AID 624414; in the data active = activation above about 50%; inconclusive = mostly about 30% to 49%; note: 0% is about no effect
#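 Kinetic FDSS Ca2+ read in Tet-induced TRPML1-DL cells (ABD Ca8 dye plus quencher, 45-90 min RT loading): baseline, then compound, then 110 s agonist window; EC80 agonist 54-4 at 4uM final added afterwards for a 110 s antagonist window.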
# Vif-APOBEC3F blk = blocks the Vif interaction with APOBEC3F; HeLa A3F-eYFP + Vif (tagged APOBEC3F with the HIV-1 protein that degrades it), YFP fluorescence increase; Potency, µM (titrated, usually from 46.1 µM), for the others: at the top dose activity, negative = active; 390,000 compounds, 0.2% hits; AID 602313; note: potency is the fitted concentration of half-maximal effect; % of control where 0% means no effect; nearly all actives have a fitted effect of over 65% in size
#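 HeLa cells stably expressing A3F-eYFP plus Vif, plated and incubated overnight at 37 deg C, then exposed to compounds overnight at 37 deg C. Blocked degradation read as raised yellow fluorescence (Ex 488/Em 500-530).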
# Active calls of the source: *; ? = inconclusive; nt = no result given. Hits are enriched below; roughly 0.54% of the tested compounds scored in any of these assays. Unless noted, calls come from the whole dose curve; as a rule, active = well fitted curve in the direction sought with a large enough effect; inconclusive = small, poorly fitted or top-dose-only effect, or another doubt; inactive = no such curve, though single readings can be large; an effect the other way counts as inactive or inconclusive.
SMILES,TRPML1 blocker,Vif-APOBEC3G blk,A-T KAP1 phos,TRPML1 agonist,Vif-APOBEC3F blk
COC(=O)[C@@H](NC(=O)N1CCN(C(=O)C2COc3ccccc3O2)CC1)C(C)C (some centres not stated),-60.1*,2.9%,-2.2%,1.4,0.8%
Cc1ccc(S(=O)(=O)CCSc2nc(C)cc(C(F)(F)F)c2C#N)cc1,4.6,11.2µM*,1.6%,-1.2,?
CCCCN(C)C1=CC2=CC(=C(C#N)C#N)CCC2CC1 (configuration not stated),-64.3*,3.2%,4.1%,125.3*,-17.9%
CCC(Cn1nnc2ccccc2c1=O)NC(=O)Nc1ccc(C)c(C)c1 (configuration not stated),-69.1*,4.9%,nt,0.0,4.2%
COc1ccc(NC(=O)C(c2ccccc2)c2ccccc2)c(OC)c1,-1.7,1.2%,nt,0.0,15.1%
COc1cc2c3nnc(-c4ccccc4)c-3cn(Cc3ccccc3F)c2cc1OC,-12.2,?,3.6%,3.1,?
CCN1/C(=C/c2cccc[n+]2C)Sc2ccc(OC)cc21,-0.1,?,-8.5%,2.2,25.1µM*
CCS(=O)(=O)c1nn2c(N)c(/C=C3/C=CC(=O)C(OC)=C3)c(=O)nc2s1,1.3,-8.3%,9.3%,2.7,20µM*
CCN(CC)c1ccc2cc(C(N)=O)c(=N)oc2c1,-7.0,?,28.5%,55.7*,11.2µM*
CCCCCCCCC(=O)N/N=C(\C)c1ccc(O)cc1O,-8.8,-5.3%,-4.7%,-0.5,-17.5%
CS(=O)(=O)Nc1cccc(C2=NN(S(=O)(=O)c3ccc(F)cc3)C(c3cccs3)C2)c1 (configuration not stated),-3.0,-9.1%,3.9%,-0.4,?
Cc1cc(C)nc(/N=C(\N)Nc2ccc(F)c([N+](=O)[O-])c2)n1,-13.2,-9.5%,-5.1%,74.6*,-9.7%
COc1cc2c3nnc(-c4ccc(F)cc4)c-3cn(Cc3ccccc3F)c2cc1OC,0.7,?,-0.1%,0.7,25.1µM*
CC(OC(=O)c1cccc(O)c1)C(=O)N(C)Cc1ccccc1 (configuration not stated),-10.0,-7.4%,0.1%,1.2,-7.4%
Oc1ccc(Nc2ccnc3cc(Cl)ccc23)cc1,19.6,6.5%,39.8µM*,0.2,-16.6%
CCOC(=O)c1c(C)[nH]c(C)c1S(=O)(=O)N1CCN(c2ccc(Cl)cc2)CC1,3.6,-2.8%,nt,-0.6,-1.4%
OC(COc1ccccc1F)CN1CCC(Cc2ccccc2)CC1 (configuration not stated),-6.9,1.8%,-2.6%,-0.4,0.2%
Cc1ccc(C2=NN(S(=O)(=O)c3ccccc3)C(c3ccccc3O)C2)cc1 (configuration not stated),-10.8,8.3%,-1.6%,1.2,25.1µM*
Nc1c(C(=O)c2ccc(Cl)cc2)sc2nc3c(cc12)CCC3,3.2,-7.8%,1.3%,-0.4,25.1µM*
Nc1ccc2nc(CCc3ccccc3)[nH]c2c1,0.7,0.7%,-3.9%,-0.6,12.6%
Cc1c(C2=CCN(S(=O)(=O)c3ccc(Cl)cc3)CC2)c2ccccc2n1CC(=O)N1CCCC1,-16.5,0.9%,nt,2.4,0.3%
CN(C)c1ccc(/C=C/c2ccnc3ccc(-c4ccccc4)cc23)cc1,nt,7.08µM*,nt,?,nt
CCOC(=O)N1CCC(N2C(=O)c3ccccc3C2Nc2ccc3c(C)cc(=O)oc3c2)CC1 (configuration not stated),13.6,-5.8%,39.8µM*,0.6,-0.5%
COc1ccc(-n2c(=S)[nH]c3ccccc3c2=S)cc1,13.2,-5.7%,2.82µM*,2.7,0.3%
Nc1cc(=O)nc(SCC(=O)Nc2ccc(F)cc2)n1-c1ccc(Cl)cc1,-6.8,-7.1%,nt,-0.2,-1.5%
SMILES,TRPML1 blocker,Vif-APOBEC3G blk,A-T KAP1 phos,TRPML1 agonist,Vif-APOBEC3F blk
COCCCNC(=O)C1CCN(c2cc(C)nc3c(-c4ccc(Cl)cc4)c(C)nn23)CC1,0.2,-1.1%,nt,-0.9,-0.7%
Cc1noc(/C=C/N(C)C)c1S(=O)(=O)N(C)Cc1ccc(F)cc1,-2.7,2.5%,31.6µM*,0.5,1.3%
Cc1c(C(=O)NCc2ccc(N(C)C)cc2)oc2c1-c1nn(Cc3cccc(Cl)c3)cc1CC2,10.1,-1.2%,nt,1.7,1.3%
CCN(CC)c1ccc(/C=N/n2c(-c3ccccc3Br)n[nH]c2=S)cc1,-6.9,-12.2%,-8.0%,19.0,4.3%
CC1(C)CC(=O)C2=C(C1)OC(N)=C(C#N)C2c1ccccc1 (configuration not stated),5.0,-5.3%,1.9%,-0.1,-0.5%
CC(=O)Nc1sc(C)c(C)c1C(=O)OCC(=O)Nc1ccccc1,14.8,?,-5.7%,0.2,11.2µM*
N#C/C(=C\c1ccc(N2CCOCC2)o1)C(=O)Nc1ccc(O)cc1,11.7,?,-7.2%,17.0,?
CNC(=O)c1ccc(-c2sc3nc(N4CCOCC4)c4c(c3c2N)CC(C)(C)OC4)o1,-1.3,3.6%,4.47µM*,0.8,nt
CCN(CC)c1ccc2cc(C(N)=O)c(=O)oc2c1,0.5,-5.9%,?,-0.2,-12.6%
CC(=O)c1ccc(NC(=O)C2=CC(c3ccc(C)cc3)=NS(=O)(=O)N2C)cc1,-4.1,3.6%,nt,-0.2,3.8%
CCc1ccccc1NC(=O)Cn1c(=O)n(-c2ccc(C)c(C)c2)c(=O)c2oc3ccccc3c21,12.1,-7.6%,nt,3.5,-0.8%
OCc1ccccc1O[C@@H]1O[C@H](CO)[C@@H](O)[C@H](O)[C@H]1O,nt,-0.5%,6.2%,nt,-4.5%
Cc1cc2c(c(=O)o1)C(c1ccc([N+](=O)[O-])o1)C(C#N)=C(N)O2 (configuration not stated),-4.6,-1.5%,31.6µM*,2.8,?
Cc1c(N2C(=O)/C(=C/c3ccccc3)SC2=S)c(=O)n(-c2ccccc2)n1C,37.6,0.1%,-4.3%,-0.7,5.6%
Cc1cc(C)n2c(SCc3ccc(Br)cc3)nnc2n1,-0.8,-0.6%,3.55µM*,-1.0,4.6%
Cc1ccnc2ccc3ccccc3c12,nt,4.5%,nt,-0.5,nt
c1ccc(N2CCN(c3nc4ccccc4n4nnnc34)CC2)cc1,12.7,-16.5%,7.2%,-0.1,?
CC1CCN(S(=O)(=O)c2ccc(Cl)cc2)CC1,-8.7,1.7%,12.9%,0.3,-7.1%
CCCCn1c(=O)[nH]c2nc3cc(N)ccc3nc2c1=O,-20.9,10.8%,2.5%,73.7*,-11.6%
CCN1c2ccccc2NC2C1C(C(C)=O)C(=O)N2c1ccc(Cl)cc1 (configuration not stated),-4.8,?,19.2%,1.5,22.4µM*
O=C1CCC/C(=N/NC(=O)c2sc3ccccc3c2Cl)C1,-7.1,?,14.1%,58.2*,?
COc1ccc(C2CC(c3ccccc3)=NN2S(=O)(=O)c2ccccc2)cc1 (configuration not stated),-1.6,-28.6%,-5.4%,1.4,?
c1ccc2c(CCc3c[nH]c4ccccc34)ccnc2c1,nt,11.2µM*,nt,17.7,nt
